The record followed here is PubChem BioAssay AID504834 (National Center for Advancing Translational Sciences (NCATS), 2011).

About 22,000 (6.9%) of roughly 320,000 compounds were called active. About 27% were inconclusive and are not listed. Shown is part of a subset that was picked to be rich in actives. Values without a mark were called inactive. The call rests on the fitted dose curve; in most records, active means well fitted inhibition curve with a large enough effect; inconclusive means small, poorly fitted or top-dose-only effect, or another doubt; inactive means no such curve, though single readings can be large or run the other way.
On the % scale 0 is the no-effect control and ±100 the full control effect; potency means the concentration at half of the fitted maximal effect.

The assay can be described thus: Primary qHTS for delayed death inhibitors of the malarial parasite plastid, 96 hour incubation. The conditions noted are these: P. falciparum luciferase reporter growth; series mostly up to 28.7 µM; activity change, negative = inhibition: at the top concentration. The method in brief: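 P. falciparum expressing integrated firefly luciferase, in erythrocytes at 2% hematocrit, 0.05% parasitemia, incubated with compounds 96 h at 37 C, 5% CO2. Growth inhibition read as loss of luminescence; two-generation exposure targets delayed-death apicoplast inhibitors.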
On to `Cc1ccc(S(=O)(=O)N(C)C)cc1NC(=O)C1Cc2ccccc2CN1C(=O)c1ccco1` (configuration not stated), for which the “activity change, negative = inhibition” value was -21.9%.

For `CCCc1ccc(OCC(O)CN2CCN(C(=O)OCC)CC2)cc1` (configuration not stated), the “activity change, negative = inhibition” value was 39.9%. As to `Cc1ccc(CNC(=O)c2c(-c3ccccc3)noc2C)cc1`, the “activity change, negative = inhibition” value is 1.58%.

With `Cc1cc2c(cc1C)N(Cc1ccccc1)C1=NCCCN12`, the Potency was 7.38 µM (active). On to `CCOC(=O)Cn1c(O)c(N=NC(=O)CNC(=O)Cc2ccccc2)c2ccccc21`, for which the “activity change, negative = inhibition” value was 18.9%.

With `O=C(CN1CCOCC1)N/N=C/c1ccc(-c2ccc(Br)cc2)o1`, the “activity change, negative = inhibition” value is 10.5%. Same read-out and setting: the result for `CCn1nc(C(=O)Nc2ccc(N3CCOCC3)cc2)c2ccccc2c1=O` reads -1.95%; that for `Cc1ccc(Nc2nc(-c3ccc(O)cc3O)cs2)nc1`, 20.1%. Same read-out and setting: the result for `COc1ccc2oc(=N)c(C(=O)Nc3ccc(Br)cc3)cc2c1` reads 257%. For the compound `Cc1nn(C(C)(C)C)c(OC(=O)CC(C)C)c1S(=O)(=O)c1ccccc1`, the Potency is 9.28 µM (active).

On to `COc1ccccc1C1C(C(N)=O)=C(C)Nc2nc(CCCO)nn21` (configuration not stated), for which the “activity change, negative = inhibition” value was 9.37%. As to `O=C(Nc1nc2ccccc2s1)c1ccc2c(c1)OCO2`, the “activity change, negative = inhibition” value is 31.4%. With `COc1ccccc1-c1c(C#N)c(N)nc2c1CCC2`, the “activity change, negative = inhibition” value is 14.8%.

Take `COc1ccc2[nH]c(C(=O)N3CCN(C)CC3)c(C)c2c1`: the “activity change, negative = inhibition” value was 38.2%. Regarding `CS(=O)(=O)N(CC(=O)Nc1ccc(F)cc1)C1CCCCC1`, the “activity change, negative = inhibition” value was 19.4%.

With `CCOC(=O)C1(Cc2cccc(OC)c2)CCN(C(C)CC(C)(C)O)CC1` (configuration not stated), the “activity change, negative = inhibition” value was 41.4%. Turning to `COc1ccc(C(=O)NCc2nnc(SCCOc3ccccc3)n2C)cc1`, the “activity change, negative = inhibition” value is 11.2%. Take `CCCCn1nc(C(=O)Nc2cccc(C(=O)NC3CC3)c2)c2ccccc2c1=O`: the Potency is 11.7 µM (active).

In the case of `CCN(CC(=O)NCCc1ccccc1)S(=O)(=O)c1ccc(C)cc1`, the “activity change, negative = inhibition” value was 4.36%. As for `CS(=O)(=O)c1ccc(-c2nnn(CC(=O)Nc3ccc4c(c3)OCCO4)n2)cc1`, the “activity change, negative = inhibition” value was 19.7%. Consider `CC(C)C(=O)N1CC(=O)Nc2ccc(F)cc2C1c1ccc(F)cc1` (configuration not stated), for which the “activity change, negative = inhibition” value is 17.2%. Same read-out and setting: the result for `CC1CCN(C(=O)COC(=O)c2cc(=O)[nH]c3ccccc23)CC1` reads 2.14%. Still for that read-out and setting: the value for `CC1(C)O[C@H]2CC(=O)OCC23[C@H]2CC[C@@]4(C)[C@H](c5ccoc5)OC(=O)[C@H]5O[C@]54[C@]2(C)C(=O)C[C@@H]13` (some centres not stated) was 7.54%; that for `COc1cc(CCC(=O)N2CCN(c3ccccc3Cl)CC2)cc(OC)c1OC` was -23.8%. `CCn1nnnc1SCC(=O)c1ccc(C)cc1C`: the Potency is 7.38 µM (active). `O=C(CS(=O)(=O)c1cn(Cc2ccc(Cl)cc2)c2ccccc12)N1CCOCC1`: the Potency is 8.28 µM (active). For `Cc1cccc(NC(=O)Cn2c(=O)n(Cc3ccccc3)c(=O)c3c(C)c(C)sc32)c1`, the Potency is 14.7 µM (active).

On to `CC(C)C(=O)N1c2ccccc2NC2=C(C(=O)CCC2)C1c1ccc(N(C)C)cc1` (configuration not stated), for which the Potency is 2.33 µM (active).

For `COCCCC1CCN(C(=O)C2CCC(=O)N(C3CCCCCC3)C2)CC1` (configuration not stated), the “activity change, negative = inhibition” value was 24.7%. The same measure, in the same setting: the value for `COC(=O)C1=CO[C@@H](O[C@@H]2O[C@H](CO)[C@@H](O)[C@H](O)[C@H]2O)C2C1C[C@H](O)[C@@H]2C` (some centres not stated) was 37.1%; that for `COc1ccc(C2NC(=O)C(=O)/C2=C(\O)c2ccc(Cl)cc2)cc1OC` (configuration not stated) was -2.4%; that for `COc1ccc2nc(N3CCCC(O)C3)c(C#N)cc2c1` (configuration not stated) was 18.5%. Take `O=c1[nH]c2ccc(S(=O)(=O)N3CCCC3)cc2[nH]1`: the “activity change, negative = inhibition” value was 35.6%. On to `CC(/C=C/C1(O)C(C)CC(=O)CC1(C)C)OC1OC(CO)C(O)C(O)C1O` (configuration not stated), for which the “activity change, negative = inhibition” value is 57.5%. Still for that read-out and setting: the result for `O=C(Nc1nonc1-c1ccc(Cl)cc1)c1ccco1` reads 5.85%. Turning to `Cc1ccc(S(=O)(=O)N2CCC(C)CC2)cc1C(=O)NCc1ccccn1`, the “activity change, negative = inhibition” value is 6.35%.

Consider `COc1ccc(S(=O)(=O)c2c[nH]c(=S)[nH]c2=O)cc1Cl`, for which the “activity change, negative = inhibition” value was 37.2%. Consider `CC(=O)Nc1ccccc1OC(=O)N1CCOCC1`, for which the “activity change, negative = inhibition” value was 49.8%. On to `CCn1c(SCC(=O)Nc2ccccc2F)nc2c(c1=O)SC(C)C2` (configuration not stated), for which the Potency is 11.7 µM (active).

`Cc1ccc(C(=O)N2CCCC2)c(F)c1F`: the “activity change, negative = inhibition” value was 43.2%. For `COc1ccc(C(C)(C)C)cc1NC(=O)CCN1C(=O)C2CCCCC2C1=O` (configuration not stated), the “activity change, negative = inhibition” value is -28.3%. Take `COCCn1c(SCC(=O)Nc2cc(Cl)ccc2OC)nc2c(c1=O)SC(C)C2` (configuration not stated): the Potency is 3.7 µM (active).

For the compound `Cc1nn(-c2ccccc2)c(C)c1/C=N/NC(=O)CSc1nc2ccccc2c(=O)n1-c1ccccc1`, the “activity change, negative = inhibition” value is -19.8%. For `O=C(NCc1ccncc1)c1ccc(NS(=O)(=O)c2cccc([N+](=O)[O-])c2)cc1`, the “activity change, negative = inhibition” value was -1.86%.

In the case of `Oc1ccccc1CNc1ncc(Br)cc1Br`, the Potency was 13.1 µM (active). `COc1ccc(CCNC(=O)CN(C)S(=O)(=O)c2ccc3nc(C)sc3c2)cc1OC`: the “activity change, negative = inhibition” value is 4.32%. For the compound `CCc1ccc(OCC(O)CN2CCN(CCO)CC2)cc1` (configuration not stated), the “activity change, negative = inhibition” value is 30.8%. For `COc1ccc(NC(=O)CC2COc3ccccc3O2)c(OC)c1` (configuration not stated), the “activity change, negative = inhibition” value was 245%. On the same count and under the same terms, the result for `CC1CCc2[nH]c3ccc(C(=O)N(C)CC(=O)Nc4cccc(F)c4)cc3c2C1` (configuration not stated) reads -0.213%; that for `Cc1cccc(NC(=O)Cn2cc(C(=O)c3ccco3)c3ccccc32)c1`, 191%.

Take `Cc1cnc(C(=O)N2CCCC(N3CCN(c4ccccc4F)CC3)C2)cn1` (configuration not stated): the “activity change, negative = inhibition” value is -0.336%. Consider `C=CC1C(OC2OC(CO)C(O)C(O)C2O)OC=C(C(=O)OC)C1CC1CC(=O)CC(CC(=O)CCc2ccc(O)cc2)O1` (configuration not stated), for which the Potency was 5.22 µM (active). For `Cc1ccc(S(=O)(=O)N2CCCCC2)cc1C(=O)N1CCN(CCO)CC1`, the “activity change, negative = inhibition” value is 30.1%. The same measure, in the same setting: the value for `Cc1cc(C)n2nc(C(=O)OCC(=O)N(CCC#N)c3ccc(F)cc3)nc2n1` was -7.01%; that for `CC(=O)c1cccc(NC(=O)C2CCN(C(=O)c3ccccc3Cl)CC2)c1` was -21.5%.

Take `CC(C)(C)c1ccc(Oc2ccc(N)cc2)cc1`: the “activity change, negative = inhibition” value is 27.6%.

Consider `O=C(CSc1ccc(-c2cccs2)nn1)Nc1ccccc1F`, for which the Potency is 2.33 µM (active). On to `CC1Cc2nc(SCC(=O)Nc3ccccc3F)n(C)c(=O)c2S1` (configuration not stated), for which the “activity change, negative = inhibition” value is 27.8%. Consider `COCCn1c(SCC(=O)Nc2ccccc2F)nc2c(c1=O)SCC2`, for which the Potency is 14.7 µM (active). Turning to `Nc1cc(OC(=O)c2ccccc2Br)nn1S(=O)(=O)c1ccccc1`, the “activity change, negative = inhibition” value is 48.3%. Take `Cc1ccccc1OCc1nnc(SCC(=O)N2c3ccccc3Sc3ccc(Cl)cc32)o1`: the Potency was 13.1 µM (active). Turning to `COc1ccc(CNC(=O)C2CCN(C(=O)c3ccccc3)CC2)cc1`, the “activity change, negative = inhibition” value is 3.36%.

Turning to `CCCc1nc2c(c(=O)c3ccccc3n2C)c(=O)n1C1CCCCCC1`, the Potency was 14.7 µM (active). Regarding `CCn1c(SCC(=O)NC2CC2)nnc1-c1ccccn1`, the “activity change, negative = inhibition” value was 1.07%.

As for `CCOC(=O)N1CCN(S(=O)(=O)c2ccc(Br)cc2)CC1`, the “activity change, negative = inhibition” value was -3.72%. With `CN(C)c1ccc(C2Nc3ccccc3C(=O)N2NS(=O)(=O)c2ccccc2)cc1` (configuration not stated), the “activity change, negative = inhibition” value is 7.21%.

Regarding `CCCN(CC(=O)Nc1ccccc1C)C(=O)c1ccc2[nH]c3c(c2c1)CC(C)CC3` (configuration not stated), the Potency is 13.1 µM (active). Regarding `Cn1c(-c2sccc2OCc2cccc(C(F)(F)F)c2)n[nH]c1=S`, the Potency was 14.7 µM (active).

Take `CC(=O)Nc1ccc(-c2csc(NC=C3C(=O)OC(C)(C)OC3=O)n2)cc1`: the “activity change, negative = inhibition” value was 48.3%. On to `CCN(Cc1ccccc1)C(=O)CCS(=O)(=O)c1ccc2c(c1)oc(=O)n2C`, for which the “activity change, negative = inhibition” value was 7.96%. For `Nc1c(N(CCO)C(=O)C2CCCCC2)c(=O)[nH]c(=O)n1Cc1ccccc1`, the “activity change, negative = inhibition” value is -15.8%. For `CCOC(=O)Cc1cc(=O)[nH]c(/N=C(\N)Nc2ccc(OC)cc2)n1`, the “activity change, negative = inhibition” value was 8%.
